Compounds with a hit are over-represented: about 2.4% of the library has one in this group of screens.
NadD block – inhibitors of S. aureus NadD, primary screen, biochemical, colorimetric, uHTS; purified NadD enzyme, colorimetric absorbance read-out; inhibition, % at 20 µM; actives 0.78% (n = 360,000); AID 602399, 2012; in the data active means inhibition above about 26%
Rpn11 block – Rpn11 (PSMD14) deubiquitinase inhibitors, primary screen, biochemical, fluorescence polarization, uHTS; inhibition, % at 20 µM; AID 588493, 2011; human 26S proteasome, Ub4-pepOG fluorescence polarization; 20S core pre-blocked with epoxomicin; actives 0.59% (n = 360,000); 26S proteasome non-ATPase regulatory subunit 14 (Homo sapiens), O00487;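 active means inhibition at 20 µM, scaled to each plate's controls, above about 33%, limit read from the data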
PP5 inh – PP5 phosphatase inhibitors, primary screen, biochemical, fluorescence; inhibition, % at 6.7 µM; purified PP5c, OMFP substrate fluorescence; Serine/threonine-protein phosphatase 5 (Homo sapiens), P53041; AID 1987, 2009; actives 0.18% (n = 320,000);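 active means inhibition above the campaign's mean inhibition across all tested compounds plus 3 SD, cut at about 9.5% in these data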
Target sequence (P53041 whole entry, looked up): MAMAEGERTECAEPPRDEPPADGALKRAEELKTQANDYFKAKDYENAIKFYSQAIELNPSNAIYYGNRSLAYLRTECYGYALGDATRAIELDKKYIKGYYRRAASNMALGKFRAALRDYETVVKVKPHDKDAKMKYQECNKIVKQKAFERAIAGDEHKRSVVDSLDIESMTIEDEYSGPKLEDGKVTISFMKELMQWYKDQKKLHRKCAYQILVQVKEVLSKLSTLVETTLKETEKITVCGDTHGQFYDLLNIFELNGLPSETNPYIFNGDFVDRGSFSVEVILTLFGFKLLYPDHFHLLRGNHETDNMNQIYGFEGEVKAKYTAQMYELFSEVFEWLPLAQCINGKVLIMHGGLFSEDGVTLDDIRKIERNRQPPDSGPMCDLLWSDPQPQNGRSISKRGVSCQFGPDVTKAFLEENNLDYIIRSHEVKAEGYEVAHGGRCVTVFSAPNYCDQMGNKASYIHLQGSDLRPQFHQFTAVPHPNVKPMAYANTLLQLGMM
PREPL inhibitor – PREPL enzyme inhibitors, primary screen, biochemical, fluorescence polarization; actives 0.68% (n = 320,000); inhibition, % at 5.96 µM; recombinant PREPL, fluorescence polarization activity-based probe; Prolyl endopeptidase-like (Homo sapiens), Q4J6C6; in the data active means inhibition above about 43%
PP1 counter – PP1-alpha phosphatase inhibitors, primary screen, counter-screen for PP5 inhibitor project, biochemical, fluorescence, OMFP substrate, single point; actives 0.9% (n = 320,000); purified PP1alpha; inhibition, % at 6.7 µM; Serine/threonine-protein phosphatase PP1-alpha catalytic subunit (Homo sapiens), P62136;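 active means inhibition above the mean inhibition of all tested compounds plus 3 SD, computed separately for each screening campaign, cut at about 15% in these data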
PP1 inh confirm – PP1 phosphatase inhibitors, confirmation, biochemical, fluorescence, OMFP substrate, triplicate; shares compounds with PP1 counter; inhibition, % at 6.7 µM; purified PP1alpha; actives 52% (n = 1,900);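 active means mean PP1 inhibition above a set limit taken from the earlier primary screen, cut at about 15% in these data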
PP5 inh counter – PP5 phosphatase inhibition by PP1 hits, confirmation, counter-screen for PP1 inhibitor project, biochemical, fluorescence, triplicate | shares compounds with PP1 counter | purified PP5c, OMFP fluorescence | inhibition, % at 6.7 µM | actives 4% (n = 1,900);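 active means mean PP5 inhibition over triplicate wells above about 9.5% taken from the earlier PP1 screen, limit read from the data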
PREPL confirm – human PREPL enzyme inhibitors, confirmation, biochemical, fluorescence polarization; inhibition, % at 5.96 µM; recombinant PREPL, fluorescence polarization activity probe; shares compounds with PREPL inhibitor; actives 67% (n = 2,000); in the data active means inhibition above about 43%
Rpn11 confirm – Rpn11 (PSMD14) deubiquitinase inhibitors, confirmation, biochemical, fluorescence polarization, single concentration | purified human 26S proteasome, Ub4-pepOG fluorescence polarization; proteasome pretreated with epoxomicin | actives 29% (n = 1,900) | shares compounds with Rpn11 block | inhibition, % at 20 µM
MMP-2 inh – MMP-2 enzyme inhibition, confirmation, counter-screen for RPN11 inhibitor project, biochemical, fluorescence, single concentration; inhibition, % at 20 µM; shares compounds with Rpn11 block; recombinant MMP-2, FRET peptide cleavage fluorescence; actives 4% (n = 1,900);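 further: human MMP-2 activated beforehand with APMA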
Thrombin FP – bovine thrombin protease inhibition, confirmation, counter-screen for Rpn11 inhibitor project, biochemical, fluorescence polarization, single concentration | shares compounds with Rpn11 block | bovine thrombin cleavage of Ub4-pepOG | inhibition, % at 20 µM | actives 13% (n = 1,900);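 active means mean inhibition at least 40% at 20 µM, or signal 3 deviations below plate average, so some actives read negative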
Large screens that a line does not name were inactive (follow-up assays come after a bar, where shown). Unless noted, no stated cut-off is given here; in the data, active means inhibition above about 40%; inactive means the rest.

Nc1c(S(=O)(=O)c2cccs2)c2nc3ccccc3nc2n1Cc1ccccc1	none
Cc1cccc(NC(=O)CN2C(=O)S/C(=C\c3ccc(O)c([N+](=O)[O-])c3)C2=O)c1	none
COc1ccc2nc3cc(Cl)ccc3c(Nc3cc(CN4CCCC4)c(O)c(CN4CCCC4)c3)c2n1	PREPL inhibitor 63.9, PP1 counter 32.4 | PP1 inh confirm inactive | PP5 inh counter inactive | PREPL confirm 53.8
CN1CCN(C(c2ccc(F)cc2)c2ccc3cccnc3c2O)CC1 (centres undefined)	none (no result: PP5 inh, PREPL inhibitor, PP1 counter)
COc1ccc(C(=O)N2C=Cc3ccccc3C2C(N)=O)cc1 (centres undefined)	none (no result: PP5 inh, PREPL inhibitor, PP1 counter)
O=c1c(O)cccc2cc(O)c(O)c(O)c12	PREPL inhibitor 63.0, PP1 counter 20.9 | PP1 inh confirm inactive | PP5 inh counter inactive | PREPL confirm inactive
COc1ccc(/C=N/Nc2cc(C)nc3ccc(Br)cc23)cc1	PREPL inhibitor 55.9, PP1 counter 22.1 | PP1 inh confirm inactive | PP5 inh counter inactive | PREPL confirm 52.3
Cc1ccccc1Nc1n[nH]c(=S)s1	none (no result: PP5 inh, PREPL inhibitor, PP1 counter)
c1ccc(CCNc2nc(-c3ccccn3)nc3ccccc23)cc1	PREPL inhibitor 73.5, PP1 counter 29.2 | PP1 inh confirm 49.6 | PP5 inh counter inactive | PREPL confirm 76.8
COc1ccc(Cl)cc1C(=O)Nc1cccc(-c2ccc3nncn3n2)c1	Rpn11 block active, PP1 counter 50.9 | PP1 inh confirm 45.4 | PP5 inh counter inactive | Rpn11 confirm 75.6 | MMP-2 inh inactive | Thrombin FP inactive
CC(C)C[C@H]1CNC(=S)N1C[C@H]1CCCN1C[C@H](Cc1ccccc1)N1C[C@H](CC(C)C)N(CCc2ccccc2)C1=S	none (no result: PP5 inh, PREPL inhibitor, PP1 counter)
c1ccc(-c2nc(N3CCCCCC3)c3ccccc3n2)nc1	PREPL inhibitor 68.2, PP1 counter 26.9 | PP1 inh confirm 25.6 | PP5 inh counter inactive | PREPL confirm 65.2
C=CCn1cc(/C=N/Nc2nc3ccccc3[nH]2)c2ccccc21	PREPL inhibitor 44.6, PP1 counter 21.6 | PP1 inh confirm 30.1 | PP5 inh counter inactive | PREPL confirm 49.9
Cc1ccc(-c2cc(C(=O)N/N=C/c3ccco3)[nH]n2)cc1	none | PP1 inh confirm inactive | PP5 inh counter inactive
CC(C)N(C(=O)COC(=O)c1ccc(Cl)s1)c1ccccc1	none
O=C(NCc1ccco1)c1cccc2c1C(=O)c1ccc(N3CCC(N4CCCCC4)CC3)cc1S2(=O)=O	none (not shown: Rpn11 block, PP5 inh, PREPL inhibitor, PP1 counter)
Cn1nc(C(C)(C)C)cc1C(=O)N1CCCC(C)(C(=O)NS(=O)(=O)C2CC2)C1 (centres undefined)	none (no result: PP5 inh, PREPL inhibitor, PP1 counter)
